The text below walks through data of PubChem BioAssay AID686979 (National Center for Advancing Translational Sciences (NCATS), 2013).

Each structure is given as a SMILES string. Where “and” joins values, the source holds several entries; their conditions need not be identical. Equal entries are not always repeated. The whole screen tested about 420,000 compounds, of which about 50,000 (12%) were called active. About 26% were inconclusive and are not listed. The sample as a whole holds a higher share of actives than the screen did. A number with no mark means an inactive call. The call rests on the fitted dose curve; in most records, active means well fitted inhibition curve with a large enough effect; inconclusive means small, poorly fitted or top-dose-only effect; inactive means flat fitted curve, though single readings scatter.
On the % scale 0 is the no-effect control and ±100 the full control effect; potency means the concentration at half of the fitted maximal effect.

This assay in a line: qHTS for Inhibitors of human tyrosyl-DNA phosphodiesterase 1 (TDP1): qHTS in cells in presence of CPT. Further: nearly all actives have a fitted effect of over 55% in size. To be noted: chicken DT40 Tdp1-/-;hTDP1 cells + 20 nM CPT, ATP luminescence, 48 h; series mostly up to 46.2 µM; activity change, negative = growth inhibition: at the top concentration. Summed up: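 Chicken DT40 Tdp1-/- cells complemented with human TDP1, 400 cells/well, exposed to compounds plus 20 nM camptothecin for at least 48 h at 37 C; viability read as ATP content by CellTiter-Glo luminescence.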
`COc1ccc(S(=O)(=O)N2CCOC2CNC(=O)C(=O)NCc2ccncc2)cc1OC` (stereo unspecified): the “activity change, negative = growth inhibition” value is 3.82%.
On the same count and under the same terms, with `COC(=O)c1cc(C(=O)N(Cc2ccccc2)c2ccccn2)cc([N+](=O)[O-])c1` the figure was 1.49%; with `COc1c(N2CCN(C(=S)Nc3ccccc3F)C(C)C2)c(F)cc2c(=O)c(C(=O)O)cn(C3CC3)c12` (stereo unspecified), -27.8%.
Same read-out and setting: to `COc1ccc(OC)c(NC(=O)c2cccc(S(=O)(=O)N3CCN(C(C)=O)CC3)c2)c1` belongs 4.49%; to `COc1ccc(-c2nc3c(c(SCC(=O)Nc4ccc(C(=O)O)cc4)n2)Cc2ccccc2O3)cc1`, -18.6%.
In the case of `CC1Cc2ccccc2N1S(=O)(=O)c1c(N)n(C)c(=O)n(C)c1=O` (stereo unspecified), the “activity change, negative = growth inhibition” value was -1.47%.
Take `Cc1ccc(Cl)c(NC(=O)CN(C)CC(=O)Nc2ccc(F)c(F)c2F)c1Cl`: the “activity change, negative = growth inhibition” value was -27.2%.
The same measure, in the same setting: with `CCOC(=O)C(Cc1ccccc1)NC(=O)CCc1c(C)nc2c(c(C)nn2-c2ccc(C)c(C)c2)c1C` (stereo unspecified) the figure was -29.9%; with `COc1ccc(C2C(C(C)=O)=C(O)C(=O)N2CCc2c[nH]c3ccccc23)cc1` (stereo unspecified), -10.4%.
`CCCc1nc(SCC(=O)Nc2ccccc2OC)c2c(=O)n(C)c(=O)n(C)c2n1`: the Potency was 14.6 µM (active).
`CCC(C)c1ccc(NC(=S)N2CCCC2)cc1` (stereo unspecified): the Potency was 13 µM (active).
The same measure, in the same setting: with `O=C(O)c1ccc(NC(=O)c2cn(-c3ccccc3)nc2-c2ccc(Cl)cc2)cc1` the figure was 20.6 µM (active).
Take `O=C(NCc1ccccc1)C(=O)NCC(c1ccco1)S(=O)(=O)c1ccc(Cl)cc1` (stereo unspecified): the Potency was 23.1 µM (active).
In the case of `Cc1[nH]c(C)c(S(=O)(=O)N2CCN(c3cccc(C(F)(F)F)c3)CC2)c1C(=O)N1CCCCC1`, the Potency was 14.6 µM (active).
Turning to `COc1ccc(N2C(=O)CS(=O)(=O)C23C(=O)N(Cc2ccc(C)cc2)c2ccccc23)cc1Cl` (stereo unspecified), the “activity change, negative = growth inhibition” value was -25%.
Turning to `O=C(Nc1ccc(F)cc1)C(=O)c1cn(CC(=O)N2CCOCC2)c2ccccc12`, the “activity change, negative = growth inhibition” value was 0.0894%.
For the compound `Cc1ccc(C(=O)C[n+]2cc(-c3ccccc3)n3c2CCCCC3)cc1`, the Potency is 5.62 µM (active) and 1.64 µM (active).
`CC1Cc2ccccc2N1CC(=O)Nc1ccc(S(N)(=O)=O)cc1` (stereo unspecified): the “activity change, negative = growth inhibition” value is -8.99%.
As for `O=C(CCn1nnc2ccccc2c1=O)N[C@@H](Cc1c[nH]c2ccccc12)C(=O)O`, the “activity change, negative = growth inhibition” value was 14.2%.
Same read-out and setting: with `CCn1cc(C(=O)NCCO)c(=O)c2cc(F)c(N3CCN(C)CC3)cc21` the figure was -4.68%; with `Cc1cc(C)cc(OCC(=O)Nc2cc(NC(=O)COc3cc(C)cc(C)c3)cc(C(=O)O)c2)c1`, -4.62%; with `CC(C)C(=O)NC(NC(=S)NC1CCS(=O)(=O)C1)C(Cl)(Cl)Cl` (stereo unspecified), -3.75%.
Regarding `Cc1cc[n+](-c2[nH]c(=O)sc2/C=N/NC(=O)c2ccccc2[O-])cc1C`, the “activity change, negative = growth inhibition” value was 5.4%.
Take `CC1CN(C(=O)CCC(=O)NCCCN2CCC(Cc3ccccc3)CC2)c2cc(Cl)ccc2O1` (stereo unspecified): the Potency is 20.6 µM (active).
For the compound `Cc1nn(C)c(Oc2ccc(Cl)cc2)c1C=O`, the “activity change, negative = growth inhibition” value is -2.66%.
For the compound `Cc1ccc2c(c1)NC(=O)[C@@]1(C)[C@@H](c3ccccc3)[C@H]3COc4ccc(Cl)cc4[C@@H]3N1C2=O`, the Potency is 25.9 µM (active).
Consider `COC(=O)[C@]1(C)N[C@H](CN(C)C(=O)c2ccc(C(C)(C)C)cc2)[C@@H]2C(=O)N(C)C(=O)[C@@H]21`, for which the “activity change, negative = growth inhibition” value is -7.64%.
Regarding `COc1ccc(Nc2ncc(C(=O)N3CCN(c4ccccc4OC)CC3)c3ccccc23)cc1`, the Potency is 29.1 µM (active) and 13 µM (active).
Take `COc1ccc(Br)cc1CNC(=O)c1cc(=O)[nH]c2ccc(S(=O)(=O)N3CCCC3)cc12`: the “activity change, negative = growth inhibition” value is -0.462%.
Still for that read-out and setting: with `O=C(Cc1ccc([N+](=O)[O-])cc1)N/N=C/c1ccco1` the figure was -7.38%.
Same read-out and setting: to `CCCc1cc(=O)oc2c(C)c(OCC(=O)N3CCC(C(=O)O)CC3)ccc12` belongs -4.53%.
For `Fc1ccccc1C(c1nnnn1Cc1ccc2c(c1)OCO2)N1CCN(Cc2ccccc2)CC1` (stereo unspecified), the Potency is 14.6 µM (active).
As for `Cc1ccsc1C(=O)OCC(=O)NCCc1ccccc1`, the “activity change, negative = growth inhibition” value is -7.87%.
On to `COc1ccc(NC(=O)c2ccc(C#CC(C)(C)O)cc2)cc1`, for which the “activity change, negative = growth inhibition” value is -14%.
As to `COc1cccc(/C=C2/SC(=S)N(CC(=O)NC3C=CS(=O)(=O)C3)C2=O)c1` (stereo unspecified), the Potency entry was “inactive”.
Turning to `CC(=O)c1c(C)[nH]c(C(=O)N2CCN(S(=O)(=O)c3ccc(F)c(F)c3)CC2)c1C`, the Potency is 0.231 µM (active).
As for `CCOC(=O)CSC1=N/C(=C/c2ccc(-n3cncn3)cc2)C(=O)N1C(C)=O`, the Potency was 20.6 µM (active).
As for `COc1cccc(/C=C2\Sc3ccc(C(=O)NCC4CCCO4)cc3N(C)C2=O)c1` (stereo unspecified), the Potency was 18.4 µM (active).
Consider `COc1cccc(C(=O)Nc2ccc(N3CCN(C(=O)c4ccco4)CC3)cc2)c1`, for which the Potency was 14.6 µM (active).
For the compound `CCCCN(CCCC)CC(O)Cn1c2ccccc2c(=O)c2ccccc21` (stereo unspecified), the “activity change, negative = growth inhibition” value is -27%.
Take `CCOC(=O)N1CCC(Nc2c(NCCCN3CCN(c4ccc(OC)cc4)CC3)c(=O)c2=O)CC1`: the “activity change, negative = growth inhibition” value is -0.704%.
Still for that read-out and setting: to `COc1cccc(OC)c1C(=O)Nc1ccc2c(c1)n(C)c(=O)n2C` belongs 15.1%.
As to `CCN(CC(=O)NCc1cccs1)C(=O)/C=C/c1ccc(C)cc1`, the “activity change, negative = growth inhibition” value was -23.4%.
For the compound `CC(=O)Nc1ccc(SCC(=O)NC(=O)c2ccc(Cl)cc2)cc1`, the “activity change, negative = growth inhibition” value was -14.9%.
As to `Cc1ccc(CSCCNC(=O)CN(c2ccc(F)cc2)S(C)(=O)=O)cc1`, the “activity change, negative = growth inhibition” value is -6.25%.
The same measure, in the same setting: with `S=C(Nc1cccc(Br)c1)N1CCn2cccc2C1c1cccnc1` (stereo unspecified) the figure was -26.3%; with `COc1ccc(-c2nc(Cn3c(=O)cc(C)c4c(C)nn(-c5ccccc5)c43)c(C)o2)cc1OC`, -1.38%.
The same measure, in the same setting: to `Cc1cccc(NC(=O)Cc2ccc(Br)cc2)n1` belongs -9.2%; to `CN(C)c1ccc(C(CNS(=O)(=O)c2cc(F)ccc2F)N2CCOCC2)cc1` (stereo unspecified), -9.33%.
As to `Cc1ccc(C(=O)Cc2nnc(C)s2)cc1`, the “activity change, negative = growth inhibition” value is -7.05%.
Turning to `Nc1c(N(CCCO)C(=O)C2CCCC2)c(=O)[nH]c(=O)n1Cc1ccccc1`, the “activity change, negative = growth inhibition” value is -20.6%.
On the same count and under the same terms, with `CO/N=C(\C(=O)N[C@@H]1C(=O)N2C(C(=O)O)=CCS[C@H]12)c1csc(N)n1` the figure was -3.74%; with `COc1cccc(OC)c1C(=O)N1CCN(Cc2ccccc2F)CC1`, -3.78%; with `COc1ccc(CCNC(=O)C(=O)NCC2OCCN2S(=O)(=O)c2cccs2)cc1OC` (stereo unspecified), -2.17%.
In the case of `Cn1c(CNC(=O)c2ccco2)nnc1SCC(=O)N1CCN(c2ccccc2)CC1`, the “activity change, negative = growth inhibition” value was 4.55%.
The same measure, in the same setting: with `COC(=O)c1sc2[nH]c(=S)n(N)c(=O)c2c1C` the figure was -11.5%; with `Cc1cnc(C(=O)OCc2c(C)cc(C(C)(C)C)cc2C)cn1`, -21.7%.
Still for that read-out and setting: with `CCCOCC(O)CC(CC)C(=O)NNC(=S)Nc1ccccc1` (stereo unspecified) the figure was 0.982%.
The same measure, in the same setting: to `CCOc1nc(NCCN2CCOCC2)nc(Nc2ccc(C)cc2)n1` belongs -12.3%; to `Cc1csc(NC(=O)c2ccc(C)s2)n1`, -0.098%; to `COc1ccc2c(c1)C(NS(=O)(=O)OCC(Cl)(Cl)Cl)CCC2` (stereo unspecified), -25.2%.
Regarding `Cc1cc(C)cc(NC(=O)Cn2nc(N3CCN(c4ccccc4)CC3)ccc2=O)c1`, the “activity change, negative = growth inhibition” value was -28.9%.
Still for that read-out and setting: with `COc1ccc2c(c1)SC(C)CC2=O` (stereo unspecified) the figure was -1.56%; with `CC(=O)OC[C@H]1O[C@@H](O[C@H]2[C@H](O)[C@@H](OC(=O)c3ccccc3C(=O)O)[C@H](O)O[C@@H]2COC(C)=O)[C@H](O)[C@@H](OC(=O)c2ccccc2C(=O)O)[C@@H]1O`, 9.29%.
Turning to `CCOC(=O)c1cc(C#N)c(N2CCCCC2)nc1-c1ccccc1`, the “activity change, negative = growth inhibition” value was -8.91%.
`Cc1cc(NC(=O)COc2ccc([N+](=O)[O-])cc2)no1`: the “activity change, negative = growth inhibition” value is 1%.
